Assay [1] concerns Human papillomavirus type 1a protein E7 (residues 44-93). As to the kind of experiment: HPV1a E7 fragment binders on microarrays, primary screen, biochemical, small-molecule microarray, residues 44-93, 635 nm fluorescence (AID 1108).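 Further: E7 fragment applied at 1 µg/mL in TBST for 1 h at 4 C; score combines spot fluorescence with its signal to noise ratio.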 As to conditions: small-molecule microarray binding, fluorescence 635 nm; higher = more signal.
Assay [2] in a line: modulators of HCV replicon luciferase signal, primary screen, HCV replication inhibitor project, Huh7 cells, luciferase reporter (AID 1109).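 Further: huh7 hepatoma cells harbouring a luciferase neomycin HCV replicon reporter; luciferase luminescence as measure of HCV replicon replication; test concentration not given here.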 As to conditions: 48 h, higher = more signal. In general terms: Replicon systems follow genome replication, usually without infectious particles.
Assay [3] has as its target Left-right determination factor 2 (Homo sapiens) (UniProt O00292). As to the kind of experiment: LEFTY2 binders on small-molecule microarrays, primary screen, biochemical, small-molecule microarray, 635 nm fluorescence scan (AID 1110). The note with it: LEFTY2 binding, higher = more signal.
The target in assay [4] is Calmodulin-1 (Homo sapiens) (UniProt P0DP23). As to the kind of experiment: CALM1 binders on microarrays, EGTA buffer, profiling panel, biochemical, small-molecule microarray, Cy5-labelled CALM1 (AID 1111).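 Further: labelled calmodulin applied in Tris saline Tween buffer holding calcium plus EGTA and DTT.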 As to conditions: Cy5-CALM1 binding fluorescence, higher = more signal.
Assay [5] shares this target. As to the kind of experiment: calcium-bound CALM1 binders on microarrays, profiling panel, artefact control for SMM control-protein annotation, biochemical, small-molecule microarray, Cy5-labelled CALM1, plus calcium (AID 1112).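 Further: score merges spot fluorescence with signal to noise from triplicate slides.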 As to conditions: Cy5-CALM1 binding fluorescence, higher = more signal.
Assay [6] is described as follows: small-molecule microarray binders of probe aWnt5a, primary screen, biochemical, biotinylated probe, 635/667 nm fluorescence (AID 1113).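 Further: score merges 667 nm fluorescence intensity with signal-to-noise per printed feature.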 The note with it: higher = more signal.
A short description of assay [7]: small-molecule microarray binders of probe aShh, primary screen, biochemical, biotinylated probe, 635/667 nm fluorescence (AID 1114).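 Further: probe is biotin-labelled aShh protein from a stem cell growth factor screen; measures binding of labelled protein to compounds printed on the slide; score merges feature fluorescence at 667 nm with signal-to-noise.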 The note with it: higher = more signal.
Assay [8] is described as follows: small-molecule microarray binders of probe aNog, primary screen, biochemical, biotinylated probe, 635/667 nm fluorescence (AID 1115).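 Further: probe is biotinylated aNog protein used at 0.15 µg/mL for 1 h at 4 C; z-score combines 667 nm fluorescence of each spot with its signal to noise.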 The note with it: higher = more signal.
Assay [9] addresses Torsin-1A-interacting protein 1 (Homo sapiens) (UniProt Q5JTV8). Kind of assay: LAP1 binders from COS7 cell lysate, primary screen, small-molecule microarray, 635/667 nm fluorescence (AID 1116). The note with it: COS7-hLAP1 lysate binding, 635 nm fluorescence, higher = more signal.
Assay [10] addresses Alpha-bungarotoxin (Bungarus multicinctus) (UniProt P60615). Kind of assay: alpha-bungarotoxin binders on microarray, profiling panel, artefact control for SMM control protein annotation, biochemical, small-molecule microarray, Alexa647 label, 635/667 nm fluorescence (AID 1117). The note with it: alpha-BTX-A647 binding fluorescence, higher = more signal.

SMILES strings stand for the structures.

Chain of Torsin-1A-interacting protein 1 (Homo sapiens) (Q5JTV8 whole entry, looked up): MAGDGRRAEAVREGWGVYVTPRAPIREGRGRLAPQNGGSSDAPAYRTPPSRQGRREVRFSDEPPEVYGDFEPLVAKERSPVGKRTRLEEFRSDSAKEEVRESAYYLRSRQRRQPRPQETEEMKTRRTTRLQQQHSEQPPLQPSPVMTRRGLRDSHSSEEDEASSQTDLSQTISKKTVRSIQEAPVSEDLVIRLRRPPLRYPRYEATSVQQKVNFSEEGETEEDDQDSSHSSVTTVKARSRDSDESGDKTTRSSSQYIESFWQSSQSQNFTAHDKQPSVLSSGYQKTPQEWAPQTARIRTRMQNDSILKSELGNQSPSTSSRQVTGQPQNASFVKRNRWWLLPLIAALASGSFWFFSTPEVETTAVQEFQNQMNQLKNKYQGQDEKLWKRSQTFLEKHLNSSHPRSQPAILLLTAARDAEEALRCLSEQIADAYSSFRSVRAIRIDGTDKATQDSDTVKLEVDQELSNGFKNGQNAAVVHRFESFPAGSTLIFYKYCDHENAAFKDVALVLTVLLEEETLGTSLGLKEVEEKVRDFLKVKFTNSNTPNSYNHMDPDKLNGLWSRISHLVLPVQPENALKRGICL
Chain of Left-right determination factor 2 (Homo sapiens) (O00292 whole entry, looked up): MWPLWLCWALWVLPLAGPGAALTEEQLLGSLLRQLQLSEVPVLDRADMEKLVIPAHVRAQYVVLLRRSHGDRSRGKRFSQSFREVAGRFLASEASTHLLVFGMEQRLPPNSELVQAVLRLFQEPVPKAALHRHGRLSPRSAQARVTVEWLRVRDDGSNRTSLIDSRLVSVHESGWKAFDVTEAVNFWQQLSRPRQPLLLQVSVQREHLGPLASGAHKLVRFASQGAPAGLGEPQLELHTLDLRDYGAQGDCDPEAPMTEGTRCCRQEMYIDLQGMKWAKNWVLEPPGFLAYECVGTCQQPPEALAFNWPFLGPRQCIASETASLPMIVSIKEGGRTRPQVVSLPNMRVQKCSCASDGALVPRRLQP
Chain of Alpha-bungarotoxin (Bungarus multicinctus) (P60615 whole entry, looked up): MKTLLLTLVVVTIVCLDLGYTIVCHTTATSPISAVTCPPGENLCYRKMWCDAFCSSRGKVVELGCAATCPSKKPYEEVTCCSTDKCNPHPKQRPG

In the case of `COC(=O)[C@@H]1CCCN1C(=O)[C@@H](C)CO`, the composite z-score was 0.946 in assay [1]; 0.344 in [3]; 0.49 in assay [4]; 0.0051 in assay [5]; -0.0566 in [6]; -0.2 in assay [7]. The composite z-score in [8] is 0.141; in [9], 0.451; in [10] it was 1.13. In assay [2], this molecule registered a z-score of 0.868.
`COC(=O)[C@@]1(Cc2ccc(F)cc2)[C@H]2c3cc(C(=O)N(C)C)n(Cc4ccc(OC)c(OC)c4)c3C[C@H]2CN1C(=O)c1ccccc1`: the composite z-score in [1] is 0.0897; in assay [3] it was -0.137; in assay [4] it was 0.482; in assay [5] it was 0.0167; in assay [6] it was 0.0833; in assay [7], 0.299. Besides, the composite z-score in assay [8] stood at 0.338; in assay [9], 0.0894; in [10], 0.0611. In assay [2], this molecule came in with a z-score of -1.44.
Regarding `C[C@@H]1CCC2C(=O)N(Cc3ccccc3)C[C@@H](O)CN2[C@H]1c1ccc(Br)cc1` (stereo not given in full), the composite z-score was 0.671 in assay [1]; 0.149 in [3]; 0.102 in assay [4]; -0.28 in assay [5]; -0.169 in [6]; -0.138 in assay [7]. The composite z-score is -0.0675 in assay [8], 0.199 in assay [9] and 0.0711 in assay [10]. Moreover, the z-score in assay [2] came to 0.344.
For the molecule `COc1ccc(O[C@H]2C=C[C@@H](c3ccccc3)O[C@@H]2CON=C[C@@H](C)[C@H](OCc2ccccc2)C(C)C)cc1`, the composite z-score is -0.409 in [1]; -0.0764 in assay [3]; -0.323 in assay [4]; -0.434 in assay [5]; -0.124 in assay [6]; -0.0626 in assay [7]. For the same molecule, the composite z-score in assay [8] is -0.176; in assay [9] it was -1.24; in [10], -0.25. In assay [2], this molecule displayed a z-score of -2.
For the molecule `CC(=O)OC[C@H]1O[C@H](CCON=C(C)CCN2CCc3nc(-c4ccccc4)c(-c4ccccc4)cc3C2)C=C[C@@H]1OC(C)=O`, the composite z-score in [1] was 1.26; in assay [3], 0.0439; in assay [4] it was -0.205; in assay [5], -0.174; in assay [6], -0.0748; in assay [7] it was -0.0425. The composite z-score in assay [8] was -0.273; in assay [9], 0.624; in assay [10], 1.57. In assay [2], the z-score is -1.58.
Regarding `C=C(CCCC)C(=O)CC[C@@H](OC(C)=O)c1cccc(OCCO)c1`, the composite z-score was -0.701 in assay [1]; 0.333 in assay [3]; -0.602 in assay [4]; -1.28 in assay [5]; -0.12 in assay [6]; -0.0227 in assay [7]. The composite z-score in assay [8] is -0.0381; in assay [9], 2.13; in [10] it was -0.0603. The molecule further registered a z-score in assay [2] of -4.56.
For `C=CC[C@@H]1C=C[C@H](ON=C[C@@H](OC)[C@H](C)C=CCC(=O)OC)[C@@H](CO)O1`, the composite z-score in [1] is 0.241; in assay [3] it was 0.283; in assay [4], -0.67; in [5] it was -1.65; in assay [6], -0.0222; in assay [7], -0.0035. The values for the composite z-score in assay [8], in [9] and in [10] were -0.526, 0.848 and -0.741, respectively. This molecule also had a z-score in assay [2] of -0.581.
With `Cc1ccc(C2CC=C(C(=O)O)CN2S(=O)(=O)c2ccc(C)cc2)cc1` (stereo not given), the composite z-score in assay [1] was 1.35; in assay [3], -0.403; in [4] it was 0.189; in assay [5], 0.15; in [6], 0.0018; in [7] it was -0.271. Also, the composite z-score was 0.241 in assay [8], 0.743 in assay [9] and 0.802 in [10]. The z-score in [2] was 0.602.
In the case of `CCOC(=O)[C@H](Cc1ccccc1)NC(=O)CCC1CC(OC(=O)NCc2ccc3c(c2)OCO3)CC2(CCCC(COC(=O)NCC3CCCCC3)O2)O1` (stereo not given in full), the composite z-score in assay [1] was 1.31; in assay [3] it was 0.617; in assay [4], 0.433; in assay [5], -0.135; in [6] it was -0.0179; in assay [7], -0.299. Besides, the composite z-score was -0.167 in assay [8], 0.517 in assay [9] and 0.629 in [10]. In assay [2], this molecule had a z-score of -0.443.
Regarding `COC(=O)CC=C[C@H](C)[C@H](CO)NS(=O)(=O)c1ccc(C)cc1`, the composite z-score was 0.144 in assay [1]; 0.703 in assay [3]; -0.756 in assay [4]; -0.624 in [5]; -0.124 in [6]; -0.117 in assay [7]. The results for the composite z-score in assay [8], in assay [9] and in [10] were -0.0094, 0.729 and 0.219, respectively. For the same molecule, the z-score in assay [2] was -0.763.
`CCOC(=O)[C@H](CC(C)C)NC(=O)CCC1CC(OC(=O)NCc2cccc3ccccc23)CC2(CCCC(COC(=O)NCCc3ccccc3OC)O2)O1` (stereo not given in full): the composite z-score was 1.38 in [1]; 0.488 in assay [3]; 1.3 in assay [4]; 0.371 in assay [5]; -0.124 in assay [6]; -0.214 in assay [7]. For the same molecule, the composite z-score in assay [8] is -0.335; in assay [9] it was 0.607; in assay [10], 0.588. The same molecule displayed a z-score in assay [2] of -1.24.
Turning to `Cc1ccc(S[C@]2(C(=O)O)CC(=O)N(Cc3ccccc3)[C@@H]2c2ccc(CO)cc2I)cc1`, the composite z-score in assay [1] is 0.34; in [3], -0.891; in assay [4], -0.0405; in assay [5], -0.0584; in assay [6], -0.118; in assay [7], -0.206. For the same molecule, the composite z-score in [8] was -0.409; in [9] it was -0.192; in assay [10] it was 0.823. The molecule further showed a z-score in assay [2] of -1.45.
As for `C#CCCCON=C1C[C@@H](O)[C@@H](O)[C@@H]2[C@@H]3C(=O)N(CCC(=O)OCC)C(=O)[C@@H]3CC[C@@H]12`, the composite z-score in assay [1] is -0.58; in assay [3], -0.174; in assay [4], -0.335; in assay [5] it was 0.0811; in assay [6], -0.0748; in assay [7] it was 0.246. The results for the composite z-score in assay [8], in [9] and in assay [10] were 0.206, -0.221 and 1.04, respectively. In assay [2], the z-score was -2.78.
In the case of `CC(C)(C)N1CC=CC23O[C@@H]4C=CCCOC(=O)C4[C@H]2C(=O)N(CCCCCO)[C@@H]3C1=O` (stereo not given in full), the composite z-score in assay [1] was 0.433; in [3] it was -0.316; in assay [4], -0.582; in assay [5], -0.839; in assay [6], -0.0327; in [7] it was 0.0796. The composite z-score in assay [8] was -0.206; in assay [9], 2.15; in assay [10], -0.949. This molecule also had a z-score in [2] of 0.651.
`O=C1[C@H]2[C@H]3[C@H](O)[C@H](O)CC(=NOCc4ccccc4)[C@@H]3CC[C@H]2C(=O)N1Cc1ccccc1`: the composite z-score in assay [1] was 0.813; in [3], 0.509; in assay [4] it was 0.675; in assay [5], -0.374; in assay [6], -0.197; in assay [7], 0.214. The composite z-score in assay [8] worked out at 0.144; in assay [9] it was 0.102; in [10], 0.159. The z-score in assay [2] was 0.427.
With `O=C1C[C@@H](O)[C@@H](O)[C@@H]2[C@@H]3C(=O)N(c4ccc(F)cc4F)C(=O)[C@@H]3CC[C@@H]12`, the composite z-score is 0.461 in [1]; 0.585 in assay [3]; -0.0799 in assay [4]; -0.389 in assay [5]; 0.441 in assay [6]; -0.221 in [7]. Besides, the composite z-score was -0.22 in assay [8], 0.408 in assay [9] and -0.157 in assay [10]. This molecule also displayed a z-score in [2] of 0.586.
Take `COC(=O)CC=C[C@@H](C)[C@H](OC)c1ccccc1Br`: the composite z-score was -0.0017 in assay [1]; 0.406 in [3]; -0.0557 in assay [4]; -0.346 in assay [5]; -0.116 in assay [6]; -0.279 in [7]. For the same molecule, the composite z-score was -0.482 in assay [8], 0.188 in [9] and -0.152 in assay [10]. The molecule further had a z-score in [2] of 0.14.
With `COc1ccc([Si](C)(C)[C@H]2[C@H](CCO)O[C@@]3(C(=O)N(Cc4cccc(NC(=O)[C@H](C)O)c4)c4ccccc43)[C@@H]2C)cc1`, the composite z-score in [1] is 1.39; in assay [3] it was 0.383; in assay [4] it was 0.922; in assay [5], -0.14; in [6] it was -0.101; in assay [7] it was 0.0144. Moreover, the composite z-score in [8] was -0.074; in assay [9], 0.798; in assay [10], 1.36. For the same molecule, in assay [2], the z-score is -5.13.

For the origin of these results see PubChem BioAssay.
